TWEAK-Fn14 inh – blocks TWEAK-Fn14 interaction in a reporter cell assay. TWEAK-stimulated Fn14 reporter cells, luciferase luminescence, 8 h. inhibition, % at 10 µM. 360,000 tested, 2% active. AID 1159606; in the data active means inhibition above about 50%
EBV LMP1 NFkB – Epstein-Barr LMP1 NF-kappaB reporter inhibition | LMP1-induced NF-kappaB luciferase reporter cells, luminescence | inhibition, % at 12.5 µM | 350,000 tested, 0.69% active; in the data active means inhibition above about 41%;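 further: 0% = neutral control wells and 100% = reference inhibitor control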
HSF1 inh – HSF1 inhibition. activity change, negative = inhibition, % at 7.5 µM (by protocol). NIH3T3-HGL HSE-luciferase, MG132-induced, luminescence 8 h; stronger effect = lower value. 300,000 tested, 0.77% active;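 active means more than half of replicate wells show activity change below -50%, luminescence cut by over half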;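 further: luciferase reports HSF-1 transcriptional activity via heat shock element; 0% = median of DMSO wells and -100% = zero luminescence signal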
TROY signal inh – blocks TROY-dependent signaling in reporter cells | Q293 LMP1-TROYcd NF-kB luciferase reporter, 4 h | 360,000 tested, 0.98% active | AID 1347056 | inhibition, % at 10 µM;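 active means compounds whose plate-normalised and pattern-corrected inhibition of the luciferase reporter signal at the single screening dose is 50% or more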
HSP90 refold inh – blocks HSP90-mediated luciferase refolding in reticulocyte lysate. Rabbit reticulocyte lysate, luciferase refolding luminescence, 3 h. inhibition, % at 5.6 µM. 290,000 tested, 0.91% active. AID 1789;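 active means inhibition above the screen-wide mean plus 3 SD, computed separately per campaign, cut at about 16% in these data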;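 further: 0% = DMSO wells and 100% = 60 µM geldanamycin wells; inhibitors lower the luminescence because luciferase stays unfolded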
HSF1 activator – increases HSF-1 driven luciferase reporter signal; NIH3T3-HGL HSF-1 luciferase reporter, MG132, 8 h; 100% = twice DMSO control signal; 300,000 tested, 1.7% active; activation, % at 9 µM; AID 504408;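 active means mean replicate activation of at least 50% with a set share of replicates each reaching 50%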;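 further: 0% = median of the neutral control wells and 100% = twice that signal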
Active calls of the source: *; ? = inconclusive; / = no result given; ! = not confirmed by another sample. Sampled rows, rich in hits. Any-hit rate of the full collection: about 4.7%.

SMILES	TWEAK-Fn14 inh	EBV LMP1 NFkB	HSF1 inh	TROY signal inh	HSP90 refold inh	HSF1 activator
Cc1noc(C)c1NC(=O)N(C)C[C@@H]1Oc2ncc(Br)cc2C(=O)N([C@@H](C)CO)C[C@@H]1C	-5	4	/	1	/	/
CC(OC(=O)[C@@H](NS(=O)(=O)c1ccccc1)C(C)C)C(=O)c1c(N)n(C)c(=O)n(C)c1=O (stereo not given in full)	-6	2	/	-4	/	/
COc1ccc(C2Nc3ccccc3C(=O)N2Cc2ccco2)cc1COc1ccc(NC(C)=O)cc1 (stereo not given)	-64	7	37	-32	2	58*
Fc1ccccc1N1CCN(Cc2cc(-c3ccccc3)on2)CC1	-13	-4	-75*	-13	2	-80
C=C1C(=O)C23C(O)C1CCC2C12CCCC(C)(COC(C)=O)C1C(O)C3(O)OC2 (stereo not given)	101*	?	/	77*	/	/
C/C=C/c1cccc(-c2nc(C(=O)NC3CCCC3)cc3c2[C@@H](CCO)N(S(=O)C(C)(C)C)C3)c1 (stereo not given in full)	-24	/	/	-1	/	/
CC1CCN(C(=O)Nc2ccc3nsnc3c2)CC1	-19	-16	23	-52	3	57*
Cc1ccc(C)c(C(O)c2ncc(-c3ccc4ccccc4c3)[nH]2)c1 (stereo not given)	18	/	/	-16	/	/
COc1ccc(CN=C2NN=C(c3ccc(Cl)cc3)CS2)cc1	-15	-11	-2	8	-3	8
Cc1ccc(S(=O)(=O)NC(=O)C2(C)CCN2C(=O)c2ccccc2)nc1 (stereo not given)	-28	/	/	-9	/	/
CC(=O)c1ccc(S(=O)(=O)Nc2cccc(-c3ccc4nncn4n3)c2)cc1	5	58*	-2	2	4	10
O=C(NCc1ccccc1)C1CC(=O)N(c2ccc(OCC(=O)N3CCCC3)cc2)C1 (stereo not given)	-2	-1	-10	-18	6	8
O=c1cc2oc3cc(O)c(O)cc3c(-c3ccccc3O)c-2cc1O	31	12	/	4	5	/
CCCNC(=O)c1cc2c(c(-c3cccc(-c4ccccc4F)c3)n1)[C@@H](CCO)N(C(=O)CC1CC1)C2	-1	/	/	-7	/	/
COc1ccc2c(c1)c(CC(=O)Nc1ccc(C(C)=O)cc1)c(C)n2C(=O)c1ccc(Cl)cc1	17	12	4	-11	-2	19
CC(C)(C)c1ccc(S(=O)(=O)NC(=O)C2(C)CCN2C(=O)Cc2ccc(-c3ccccc3)cc2)cc1 (stereo not given)	18	/	/	6	/	/
COc1ccc(C(=O)NCCc2c[nH]c3ccccc23)cc1	-14	-17	17	-14	-8	38
Cc1cc(C)nc(Sc2ccc([N+](=O)[O-])cc2[N+](=O)[O-])n1	58*	-36	45	21	-4	66*
COc1ccc(Sc2ccc(/C=C3\C(=O)NN(c4ccccc4)C3=O)o2)cc1	93*	0	18	17	3	20
CCOc1ccccc1-c1c2cc(O)c(=O)cc-2oc2cc(O)c(O)cc12	74*	9	/	22	0	/
CCOC(=O)N1CCN(C(=O)c2ccc3c(=O)n(-c4ccc(OC)cc4)c(=S)[nH]c3c2)CC1	-29	0	6	-27	3	52*
COc1cccc(OC)c1C(=O)NNC(=O)c1cccc(COc2ccc3c(c2)CCC3)c1	-45	30	-57*	5	10	-58
O=S(=O)(Nc1ccc(Cl)cc1NS(=O)(=O)c1ccccc1)c1ccccc1	-4	0	/	51*	/	/
COc1cccc(-n2nc(C#N)c(Cl)cc2=O)c1	29	12	155	83*	-2	225*
C=CCN(CC=C)CC(=O)Nn1c(C)ccc1C	10	-5	/	2	/	/
Nn1c(SCc2ccc(F)cc2)nnc1-c1cccnc1	-2	0	32	5	3	62*
CCOc1cc(C(=O)NC2=NCCS2)cc(OCC)c1OCC	-8	-2	2	-22	-1	29
CC(=O)Nc1ccc(S(=O)(=O)c2ccnc3cc(Cl)ccc23)cc1	77*	14	/	22	/	/
COc1ccc(CCNC(=O)c2cc(COc3c(C)cccc3C)on2)c(OC)c1	-22	-3	18	-14	6	56*
COc1ccc(C(=O)Nc2ccccc2C(N)=O)cc1	-16	-9	8	-45	-7	19

From PubChem
